Assay outcomes (PubChem BioAssay)
HT1080-NT tox = kills 2HG-producing HT-1080-NT fibrosarcoma cells | hit rate 1.6% among 360,000 | HT-1080-NT fibrosarcoma viability, CellTiter-Glo ATP luminescence, 48 h | Potency, µM (top dose mostly 46.1 µM), inactives show top-dose activity, negative = less viability, actives largely listed as cytotoxic;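 further: NT is the 2HG producing partner of a matched IDH1 knockdown line; 0% = DMSO-treated cells and -100% = media-only wells without cells; nearly all actives have a fitted effect of over 55% in size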
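A 48-hour cytotoxicity screen used HT-1080-NT cells plated 2 hours before compound delivery. ATP-based CellTiter-Glo luminescence measured viability, normalized to DMSO and no-cell controls.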
TGFb inhibitor = TGF-b pathway inhibition. HepG2 CAGA-GFP TGF-b/SMAD3 reporter, GFP fluorescence, 18 h; TGF-beta stimulated, 500 pg/mL final. Potency, µM (series often up to 46.1 µM), for the others: at the highest dose activity, negative = inhibition, most hits filed as inhibitors. hit rate 1.2% among 410,000. AID 588855; further: on the % scale 0 is the no-effect control and ±100 the full control effect; nearly all actives have a fitted effect of over 65% in size
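HEPG2 CAGA-GFP cells (1000/well, DMEM with 1% FBS) were pre-incubated 2 h at 37 degrees C, given compound by pin tool, then stimulated with TGF-beta at 500 pg/mL final for 18 h before per-cell GFP fluorescence imaging.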
HepG2 tox = kills HepG2 cells in TGF-b inhibitor counter-screen; HepG2 CAGA-GFP viability, ATP luminescence, 18 h; Potency, µM (top dose mostly 46.1 µM), for the others: at the highest dose activity change, negative = cytotoxicity, actives largely listed as cytotoxic; hit rate 0.76% among 410,000; AID 588856
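CellTiter-Glo luminescence gave cytotoxicity after 18 hours at 37 degrees C. The cells were HepG2 CAGA-GFP in 1% FBS DMEM, stimulated with 500 pg/mL TGF-beta after compound addition. %Activity was normalised to no-cell wells (complete cell-killing) and DMSO (no toxicity), and curves were fitted and classified.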
KB-3-1 cytotox = kills parental KB-3-1 adenocarcinoma cells. KB-3-1 viability, CellTiter-Glo ATP luminescence, 72 h. Potency, µM (series often up to 46.1 µM), hits mostly cytotoxic. hit rate 1.4% among 400,000; further: on the % scale 0 is the no-effect control and ±100 the full control effect; nearly all actives have a fitted effect of over 60% in size
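Parental KB-3-1 viability, qHTS format: 72 h compound exposure, 37 °C; CellTiter-Glo; media-only wells and DMSO plates as controls; concentration-effect fits on corrected data.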
KB-V1 MDR tox = kills drug-selected multidrug resistant KB-V1 cells. KB-V1 MDR cells viability, CellTiter-Glo, 72 h. Potency, µM (doses to about 46.1 µM), usual class: cytotoxic. hit rate 3.4% among 400,000. AID 1347076; further: on the % scale 0 is the no-effect control and ±100 the full control effect; nearly all actives have a fitted effect of over 60% in size
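KB-V1 MDR subline cells in DMEM (phenol-red free, 10% FBS) exposed to compounds in qHTS concentration series for 72 h at 37 degrees C. Viability read by CellTiter-Glo luminescence; concentration-effect curves fitted after normalization and correction.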
HT1080 IDH1KD tx = toxicity to HT-1080 IDH1 knockdown cells (counter line); HT-1080 IDH1 knockdown viability, ATP luminescence, 48 h; Potency, µM (titrated, usually from 46.1 µM), for inactives: at the top dose activity, negative = toxicity, actives largely listed as cytotoxic; hit rate 2% among 360,000; AID 686971;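 further: 0% = DMSO wells and -100% = cell-free medium wells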
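Cytotoxicity counter-line: IDH1KD HT-1080, 48 h, CellTiter-Glo. Curves classed by r2, magnitude and activity.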
Active calls of the source: *; [ ] = dose if it differs, or a comment. A selection: hits, their analogues and other compounds. The true share with any hit is near 6.6%. The call rests on the fitted dose curve; in most records, active means well fitted curve in the direction sought with a large enough effect; inconclusive means small, poorly fitted or top-dose-only effect, or another doubt; inactive means no such curve, though single readings can be large; an effect the other way counts as inactive or inconclusive. Potency means the concentration at half of the fitted maximal effect.

For CCCCCn1c(=O)c(C(=O)NCc2ccco2)c(O)c2ccccc21 the results were HT1080-NT tox 3%, TGFb inhibitor 48%, HepG2 tox 4%, KB-3-1 cytotox inactive, KB-V1 MDR tox 21µM* and HT1080 IDH1KD tx 11%.
`CCCCCn1c(=O)c(C(=O)Nc2cc(C)ccn2)c(O)c2ccccc21` gave HT1080-NT tox 23%, TGFb inhibitor 13%, HepG2 tox -2%, KB-3-1 cytotox inactive, KB-V1 MDR tox inconclusive and HT1080 IDH1KD tx 23%.
CCOC(=O)c1c(C=O)c2ccccc2n1Cc1ccccc1 was read as HT1080-NT tox 0%, TGFb inhibitor -5%, HepG2 tox 0%, KB-3-1 cytotox inconclusive, KB-V1 MDR tox 21µM* and HT1080 IDH1KD tx 2%.
For COc1cc(CN=Cc2c(O)n(Cc3ccccc3)c(=S)[nH]c2=O)cc(OC)c1 the results were HT1080-NT tox -7%, TGFb inhibitor 34%, HepG2 tox 5%, KB-3-1 cytotox inactive, KB-V1 MDR tox inactive and HT1080 IDH1KD tx -10%.
`O=[N+]([O-])c1ccc(C2[C@H]3C(c4ccccc4)=NC4(CCCC4)N23)cc1` (stereo partly specified) gave HT1080-NT tox -1%, TGFb inhibitor -7%, HepG2 tox 4%, KB-3-1 cytotox inactive, KB-V1 MDR tox inactive and HT1080 IDH1KD tx 0%.
CCCCCNC(=O)C(c1ccncc1)n1c(=O)c(-c2cc3ccccc3[nH]2)nc2ccccc21 (stereo unspecified) was read as HT1080-NT tox inconclusive, KB-3-1 cytotox inconclusive, KB-V1 MDR tox inactive and HT1080 IDH1KD tx 16µM*.
For CC(/C=N/NC(=O)c1cc(-c2ccncc2)nc2ccccc12)=C\c1ccco1 the results were HT1080-NT tox 0.89µM*, TGFb inhibitor inconclusive, HepG2 tox -6%, KB-3-1 cytotox inconclusive, KB-V1 MDR tox 1.5µM* and HT1080 IDH1KD tx 1µM*.
COC1=C[C@@H]2C3=C([C@@H]2C1=O)[C@@H](NC(C)=O)CCc1cc(OC)c(OC)c(OC)c13 was read as HT1080-NT tox 10%, TGFb inhibitor 2%, HepG2 tox -7%, KB-3-1 cytotox inactive, KB-V1 MDR tox inactive and HT1080 IDH1KD tx -10%.
Cc1ccc2nc(-c3ccncc3)cc(C(=O)N3CCC4(CC3)OCCO4)c2c1 was read as HT1080-NT tox -7%, TGFb inhibitor inconclusive, HepG2 tox -8%, KB-3-1 cytotox inactive, KB-V1 MDR tox inactive and HT1080 IDH1KD tx -6%[9.24 µM].
Screening CC(C)CC(NC(=O)C1CCCCC1)C(=O)N1CCC2(CC1)OCCO2 (stereo unspecified) returned HT1080-NT tox -4%, TGFb inhibitor 1%, HepG2 tox 0%, KB-3-1 cytotox inactive, KB-V1 MDR tox 10µM* and HT1080 IDH1KD tx 4%.
`COc1ccc(CNC(=O)C(CC(C)C)NS(=O)(=O)c2ccc3c(c2)oc(=O)n3C)cc1` (stereo unspecified) gave TGFb inhibitor inconclusive, HepG2 tox 6%, KB-3-1 cytotox inconclusive and KB-V1 MDR tox inactive.
O=C(COc1ccc(Br)cc1)N1CCN(Cc2c[nH]c3ccccc23)CC1 was read as HT1080-NT tox -3%, TGFb inhibitor 11µM*, HepG2 tox -63%, KB-3-1 cytotox inactive, KB-V1 MDR tox 18µM* and HT1080 IDH1KD tx -7%.
Screening COc1ccc(S(=O)(=O)NCCc2sc3nc(-c4ccc(C)cc4)nn3c2C)cc1F returned TGFb inhibitor inconclusive and HepG2 tox 3%.
Screening COC(=O)Nc1nc2ccccc2[nH]1 returned HT1080-NT tox inconclusive, TGFb inhibitor -3%, HepG2 tox 6%, KB-3-1 cytotox 10µM*, KB-V1 MDR tox 3.7µM* and HT1080 IDH1KD tx inconclusive.
Oc1cccc2cccnc12 was read as TGFb inhibitor 3.5µM* and HepG2 tox 5.6µM*.
Screening COCCCn1c(N)c(C(=O)OCCOC)c2nc3ccccc3nc21 returned HT1080-NT tox 18%, TGFb inhibitor -23%, HepG2 tox -3%, KB-3-1 cytotox inactive, KB-V1 MDR tox inactive and HT1080 IDH1KD tx 15%.
For CSCCC(c1nnnn1Cc1ccccc1)N1CCC(n2c(=O)[nH]c3ccccc32)CC1 (stereo unspecified) the results were HT1080-NT tox inconclusive, TGFb inhibitor inconclusive, HepG2 tox -16%, KB-3-1 cytotox inactive, KB-V1 MDR tox 10µM* and HT1080 IDH1KD tx inconclusive.
CN(Cc1cccc(-c2ccncc2)c1)C(=O)Oc1ccccc1Cc1ccccc1 was read as HT1080-NT tox 18µM*, KB-3-1 cytotox 15µM*, KB-V1 MDR tox inconclusive and HT1080 IDH1KD tx 13µM*.
O/N=C/c1c[nH]c2ccccc12 was read as HT1080-NT tox 1%, TGFb inhibitor -1%, HepG2 tox 2%, KB-3-1 cytotox inactive, KB-V1 MDR tox inactive and HT1080 IDH1KD tx -2%.
O=c1[nH]c2ccccc2n1C1CCN(C(CCc2ccccc2)c2nnnn2Cc2ccccc2)CC1 (stereo unspecified) was read as HT1080-NT tox 7.3µM*, TGFb inhibitor inconclusive, HepG2 tox -91%, KB-3-1 cytotox inconclusive, KB-V1 MDR tox 6.5µM* and HT1080 IDH1KD tx 6.5µM*.
`C[C@H](CO)N1C[C@H](C)[C@@H](CN(C)C(=O)Oc2cccc3ccccc23)OCc2cn(nn2)CCCC1=O` gave HT1080-NT tox -4%, TGFb inhibitor -8%, HepG2 tox -53%, KB-3-1 cytotox inactive, KB-V1 MDR tox inactive and HT1080 IDH1KD tx -2%.
COC(=O)c1cn(Cc2ccc(F)cc2)c2ccccc12 was read as HT1080-NT tox -21%, TGFb inhibitor 8%, HepG2 tox 9%, KB-3-1 cytotox inactive, KB-V1 MDR tox inactive and HT1080 IDH1KD tx inconclusive.
Screening CC(C)n1c(/C=C/[C@H](O)C[C@H](O)CC(=O)O)c(-c2ccc(F)cc2)c2ccccc21 returned HT1080-NT tox 8.2µM*, TGFb inhibitor 35%, HepG2 tox -5%, KB-3-1 cytotox inconclusive, KB-V1 MDR tox inconclusive and HT1080 IDH1KD tx 9.2µM*.
`O=[N+]([O-])c1cc(C(F)(F)F)c(Cl)c([N+](=O)[O-])c1Nc1ncc(C(F)(F)F)cc1Cl` gave TGFb inhibitor 1.8µM*, HepG2 tox 2.5µM*, KB-3-1 cytotox 1.5µM* and KB-V1 MDR tox inconclusive.
